Molecules are shown by their SMILES. Records with an inconclusive call do not appear. Activity calls are given as the source filed them.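 How the source made its calls, unless noted: active means aptamer binding inhibition above 30%, about 3 SD of noise from non-fluorescent compounds; inactive means inhibition at or below 30%.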

Experiment [1] is described as follows: rapamycin-like changes in RPL19A-GFP expression – cell-based, S. cerevisiae, multiplex flow cytometry, primary screen (AID 1862; in the data active means percent of DMSO control GFP below about 86%;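 further: lower values mimic rapamycin by blocking the RPL19A rise seen in DMSO cells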). To be noted: S. cerevisiae RPL19A-GFP strain, flow cytometry fluorescence, 3 h; at 10 µM; stronger effect = lower value. On the technique in general: A flow cytometer gives signals particle by particle.
Experiment [2] can be described thus: TOR pathway GLN3 branch reporter MEP2-GFP changes – S. cerevisiae, multiplex flow cytometry, primary screen (AID 1867;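 active means GFP response, as percent of the DMSO control, above the screen-wide mean plus 3 SD, about 139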;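 further: median GFP channel fluorescence of barcode-gated MEP2-GFP cells measured by flow cytometry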). To be noted: S. cerevisiae MEP2-GFP strain, 3 h, at 10 µM, stronger effect = higher value, 100% means same as DMSO wells.
Experiment [3] is described as follows: TOR pathway RTG branch CIT2 reporter changes – S. cerevisiae, GFP fusion, multiplex flow cytometry, primary screen (AID 1870;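 active means percent response above a set limit, the screen-wide mean plus 3 SD, cut at about 130% in these data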;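 further: barcoded CIT2-GFP strain pooled with four other GFP strains with rapamycin as positive control; median GFP fluorescence per well over plate mean of DMSO wells so 100% = DMSO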). To be noted: S. cerevisiae CIT2-GFP expression, 3 h, at 10 µM, stronger effect = higher value.
The nature of experiment [4]: TOR pathway LAP4-GFP level changes – S. cerevisiae, multiplex flow cytometry, primary screen (AID 1873;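 active means GFP signal, as percent of the solvent control, above the screen mean plus 3 SD, about 149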). The conditions noted are these: S. cerevisiae LAP4-GFP expression, 3 h, at 10 µM, stronger effect = higher value.
The nature of experiment [5]: yeast AGP1-GFP level changes, GLN3 branch – cell-based, multiplex flow cytometry, S. cerevisiae, primary screen (AID 1887;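 active means GFP signal above the screen-wide mean plus 3 SD, that is over about 124.5% of the solvent control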;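 further: AGP1-GFP fusion strain of S. cerevisiae within a five-strain barcoded multiplex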). To be noted: 3 h, at 10 µM, stronger effect = higher value.
Experiment [6] is described as follows: reduced mouse 2C T cell binding to pMHC/ICAM-1 vesicles – MLPCN validation set, flow cytometry, LFA-1/ICAM-1 modulator project, pilot screen (AID 2523;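 active means response below a set limit, under 55% cells CD8-positive and vesicle-bound, and CD8 cells' 90th-percentile brightness under 279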;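 on vesicle binding response: mean PE anti-B7-1 fluorescence of CD8+ cells relative to row control; 100% = QL9-loaded vesicles with DMSO vehicle in the same plate row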). To be noted: 2C mouse CD8+ T cells, at 7 µM, stronger effect = lower value; double positive events: measured here: CD8+/vesicle+ event percentage.
Experiment [7] has as its target Integrin beta-1 (Homo sapiens) + Integrin alpha-4 (Homo sapiens) (UniProt P13612+P05556). As to the kind of experiment: alpha4beta1 integrin LIBS antibody binding reduction – U937 cells, HUTS-21 mAb, flow cytometry, validation set, VLA-4 allosteric modulator project, pilot screen (AID 2674;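 active means inhibition above 50%, about 3 SD of the validation set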;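 further: antibody binding induced by the VLA-4 ligand LDV present at three times its Kd; 0% = LDV ligand with antibody and no compound and 100% = antibody without LDV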). To be noted: HUTS-21 LIBS mAb binding, at 6.7 µM, stronger effect = higher value, binding induced by LDV ligand.

Experiment [8] is described as follows: calorie-restriction mimetic ROS inhibitors, yeast – validation compound set, pilot screen (AID 2706;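 active means superoxide response below 65% of plate, a cut near 3 SD across the whole screen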;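 further: yeast exposed to compound for one week at 30 degrees C before staining; 100% = mean of all compound wells on the same plate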). The conditions noted are these: S. cerevisiae aging, superoxide DHE fluorescence; at 10 µM; stronger effect = lower value.
Experiment [9] addresses Beta-adrenergic receptor kinase 1 (Homo sapiens) (UniProt P25098). Put plainly: GRK2 binders displacing RNA aptamer, biochemical, validation, human GRK2, bead flow cytometry (AID 488806). To be noted: bead-bound GRK2, FAM-aptamer displacement, at 10 µM, stronger effect = higher value.
The target in experiment [10] is Beta-2 adrenergic receptor (Homo sapiens) (UniProt P07550). Put plainly: agonist-induced loss of surface beta2AR – cell-based, FAP fluorogen, flow cytometry, validation set, pilot screen (AID 504459;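 active means percent response above 42, roughly 3 SD of non-fluorescent test compounds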;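 further: agonist-driven loss of surface beta2AR via internalization measured by FAP dye flow cytometry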). The conditions noted are these: Am2.2-beta2AR cells, at 10 µM, stronger effect = higher value.
For experiment [11], the target named is AP-2 complex subunit beta (Homo sapiens) (UniProt P63010). As to the kind of experiment: beta-arrestin/AP2 interaction blockers – biochemical, validation set, GST-AP2 beads, flow cytometry, pilot screen (AID 504541;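 active means inhibition above 54%, about 3 SD of non-fluorescent compounds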;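 further: AP2 carries R879A mutation and is captured from E. coli lysate; bead-bound FITC arrestin peptide fluorescence measuring arrestin peptide binding to AP2; 0% = DMSO wells and 100% = excess unlabeled arrestin peptide control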). The conditions noted are these: FITC arrestin peptide, at 10 µM, stronger effect = higher value, AP2 beta2 appendage fragment, R879A mutant.
The nature of experiment [12]: cytosolic pH regulators acting via V-ATPase – S. cerevisiae, pHLuorin, HTS validation (AID 504600; in the data active means response above about 15%;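 further: plate controls were DMSO for no effect and reference compound for full effect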). To be noted: V-ATPase proton transport, at 10 µM, stronger effect = higher value.
The test system of experiment [13] is anti-desmoglein-3 scFv antibody binding to human DSG3. Put plainly: blockers of pathogenic pemphigus antibody–desmoglein-3 binding – biochemical, validation compound set, bead-based, flow cytometry, pilot screen (AID 588368;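 active means binding below the plate cutoff, the plate median minus 3 SD, with a reading above zero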;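 further: signal is the median channel fluorescence of bead-bound GFP antibody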). The conditions noted are these: Protein G beads, DSG3-Fc, scFv-GFP binding, at 10 µM, stronger effect = lower value.
The nature of experiment [14]: Nile Red efflux blockade in pump-expressing yeast – validation compound set, multiplex, phenotypic, pilot screen (AID 588506;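 active means efflux inhibition above 0.42, the validation set average plus 4 SD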;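 further: Nile Red retained in cells so higher fluorescence means more efflux inhibition; 0 = negative control wells and 1 = enniatin B 25 µM full block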). To be noted: S. cerevisiae pump-expressing triplex, Nile Red efflux flow cytometry; at 10 µM; stronger effect = higher value; the pumps come from Candida albicans.
For experiment [15], the target named is ATP-binding cassette sub-family B member 6 (Homo sapiens) (UniProt Q9NP58). As to the kind of experiment: blockers of ABCB6-driven porphyrin uptake – K562-ABCB6 cells, flow cytometry, validation set, pilot screen (AID 588550;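 active means inhibition above the screen-wide mean plus 3 SD, about 51%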;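 further: 0% = DMSO wells and 100% = benzethonium chloride 70 µM positive control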). To be noted: K562-ABCB6 porphyrin accumulation, 1 h, at 10 µM, stronger effect = higher value.
Experiment [16] can be described thus: AML differentiation inducers, ER-HoxA9 marrow cells – cell-based, GFP/MAC1 double positive, flow cytometry, validation set, primary screen (AID 588685;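 active means differentiation response of at least 50%, scaled between solvent and reference control, from cells with both markers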;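 further: compound exposure lasts four days before antibody staining and flow analysis; 0% = DMSO wells and 100% = 5 µM fulvestrant positive control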). To be noted: stronger effect = higher value, normalized: vehicle 0, fulvestrant 100.

Beta-adrenergic receptor kinase 1 (Homo sapiens), sequence (P25098 whole entry, looked up): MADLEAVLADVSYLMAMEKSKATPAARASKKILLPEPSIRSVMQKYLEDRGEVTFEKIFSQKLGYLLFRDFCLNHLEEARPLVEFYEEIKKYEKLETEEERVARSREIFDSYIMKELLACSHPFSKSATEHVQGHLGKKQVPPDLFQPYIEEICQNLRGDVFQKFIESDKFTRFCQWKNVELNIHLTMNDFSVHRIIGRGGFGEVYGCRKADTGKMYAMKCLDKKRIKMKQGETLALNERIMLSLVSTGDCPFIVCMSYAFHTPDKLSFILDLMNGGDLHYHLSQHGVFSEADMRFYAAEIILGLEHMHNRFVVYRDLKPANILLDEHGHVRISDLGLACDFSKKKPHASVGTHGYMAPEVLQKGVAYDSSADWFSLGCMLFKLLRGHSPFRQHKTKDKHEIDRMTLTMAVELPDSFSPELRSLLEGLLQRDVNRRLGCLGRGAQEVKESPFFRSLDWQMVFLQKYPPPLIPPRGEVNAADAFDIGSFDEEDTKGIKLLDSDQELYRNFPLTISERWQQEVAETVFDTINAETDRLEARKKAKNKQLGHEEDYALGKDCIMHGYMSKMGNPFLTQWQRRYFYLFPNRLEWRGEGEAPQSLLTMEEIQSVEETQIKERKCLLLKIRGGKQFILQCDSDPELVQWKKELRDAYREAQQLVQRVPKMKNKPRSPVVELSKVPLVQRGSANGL
Beta-2 adrenergic receptor (Homo sapiens), sequence (P07550 whole entry, looked up): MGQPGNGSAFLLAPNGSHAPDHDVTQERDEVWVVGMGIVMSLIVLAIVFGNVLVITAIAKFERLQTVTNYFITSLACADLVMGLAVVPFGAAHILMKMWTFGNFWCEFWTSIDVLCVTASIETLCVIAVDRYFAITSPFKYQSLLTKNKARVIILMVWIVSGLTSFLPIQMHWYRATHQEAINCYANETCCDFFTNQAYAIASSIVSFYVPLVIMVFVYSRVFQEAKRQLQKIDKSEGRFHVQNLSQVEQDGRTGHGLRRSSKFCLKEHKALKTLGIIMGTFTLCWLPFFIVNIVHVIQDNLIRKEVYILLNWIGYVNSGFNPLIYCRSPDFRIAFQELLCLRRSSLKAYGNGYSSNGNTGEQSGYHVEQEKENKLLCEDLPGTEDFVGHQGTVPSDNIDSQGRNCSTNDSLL
AP-2 complex subunit beta (Homo sapiens), sequence (P63010 whole entry, looked up, the tested form may be a part, one chain of several): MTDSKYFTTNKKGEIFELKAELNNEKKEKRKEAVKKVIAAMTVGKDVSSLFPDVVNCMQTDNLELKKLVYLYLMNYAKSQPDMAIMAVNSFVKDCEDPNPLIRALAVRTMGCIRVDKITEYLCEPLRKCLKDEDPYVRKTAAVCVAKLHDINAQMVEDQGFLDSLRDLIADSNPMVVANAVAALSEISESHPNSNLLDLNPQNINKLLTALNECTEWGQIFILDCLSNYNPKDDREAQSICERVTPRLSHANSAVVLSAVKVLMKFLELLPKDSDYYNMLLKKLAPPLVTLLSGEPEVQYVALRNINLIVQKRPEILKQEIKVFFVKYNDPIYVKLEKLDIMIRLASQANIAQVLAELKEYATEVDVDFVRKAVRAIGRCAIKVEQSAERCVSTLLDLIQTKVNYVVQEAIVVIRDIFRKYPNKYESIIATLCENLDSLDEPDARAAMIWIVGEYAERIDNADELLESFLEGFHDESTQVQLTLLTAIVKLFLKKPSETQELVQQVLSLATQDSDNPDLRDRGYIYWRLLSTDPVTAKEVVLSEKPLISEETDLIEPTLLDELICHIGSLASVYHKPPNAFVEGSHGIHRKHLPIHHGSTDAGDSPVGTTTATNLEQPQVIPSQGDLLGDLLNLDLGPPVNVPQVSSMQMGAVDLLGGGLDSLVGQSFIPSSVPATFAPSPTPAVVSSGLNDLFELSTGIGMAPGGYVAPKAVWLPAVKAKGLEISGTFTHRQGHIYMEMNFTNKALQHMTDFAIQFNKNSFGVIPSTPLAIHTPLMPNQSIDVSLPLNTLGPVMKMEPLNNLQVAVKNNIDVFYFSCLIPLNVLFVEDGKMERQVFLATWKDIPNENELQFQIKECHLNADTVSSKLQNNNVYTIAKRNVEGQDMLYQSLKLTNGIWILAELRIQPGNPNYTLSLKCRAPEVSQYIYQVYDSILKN
ATP-binding cassette sub-family B member 6 (Homo sapiens), sequence (Q9NP58 whole entry, looked up): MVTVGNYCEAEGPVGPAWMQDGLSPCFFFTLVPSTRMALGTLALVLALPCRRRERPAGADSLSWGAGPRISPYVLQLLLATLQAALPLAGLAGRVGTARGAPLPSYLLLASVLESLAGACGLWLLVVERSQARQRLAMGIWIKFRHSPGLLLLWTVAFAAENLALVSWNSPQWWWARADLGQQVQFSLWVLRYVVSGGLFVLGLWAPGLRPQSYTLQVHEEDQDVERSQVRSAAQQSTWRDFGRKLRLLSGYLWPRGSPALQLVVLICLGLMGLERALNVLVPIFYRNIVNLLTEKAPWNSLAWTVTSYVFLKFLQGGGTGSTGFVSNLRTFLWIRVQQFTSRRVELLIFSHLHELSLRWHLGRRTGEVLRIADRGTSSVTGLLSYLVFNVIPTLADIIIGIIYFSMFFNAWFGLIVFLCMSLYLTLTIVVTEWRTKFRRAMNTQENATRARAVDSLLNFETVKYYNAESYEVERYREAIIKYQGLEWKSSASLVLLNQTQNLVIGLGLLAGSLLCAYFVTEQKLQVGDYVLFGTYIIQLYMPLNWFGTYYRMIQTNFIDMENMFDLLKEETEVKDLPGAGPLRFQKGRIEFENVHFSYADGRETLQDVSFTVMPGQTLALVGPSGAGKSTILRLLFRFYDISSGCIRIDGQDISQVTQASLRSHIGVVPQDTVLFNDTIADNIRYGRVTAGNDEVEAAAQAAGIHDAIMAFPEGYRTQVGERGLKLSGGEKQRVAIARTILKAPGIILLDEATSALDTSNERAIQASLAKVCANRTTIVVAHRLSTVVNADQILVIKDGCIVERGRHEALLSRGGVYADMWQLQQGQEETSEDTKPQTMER
Integrin beta-1 (Homo sapiens) + Integrin alpha-4 (Homo sapiens), sequence (P05556 whole entry, looked up): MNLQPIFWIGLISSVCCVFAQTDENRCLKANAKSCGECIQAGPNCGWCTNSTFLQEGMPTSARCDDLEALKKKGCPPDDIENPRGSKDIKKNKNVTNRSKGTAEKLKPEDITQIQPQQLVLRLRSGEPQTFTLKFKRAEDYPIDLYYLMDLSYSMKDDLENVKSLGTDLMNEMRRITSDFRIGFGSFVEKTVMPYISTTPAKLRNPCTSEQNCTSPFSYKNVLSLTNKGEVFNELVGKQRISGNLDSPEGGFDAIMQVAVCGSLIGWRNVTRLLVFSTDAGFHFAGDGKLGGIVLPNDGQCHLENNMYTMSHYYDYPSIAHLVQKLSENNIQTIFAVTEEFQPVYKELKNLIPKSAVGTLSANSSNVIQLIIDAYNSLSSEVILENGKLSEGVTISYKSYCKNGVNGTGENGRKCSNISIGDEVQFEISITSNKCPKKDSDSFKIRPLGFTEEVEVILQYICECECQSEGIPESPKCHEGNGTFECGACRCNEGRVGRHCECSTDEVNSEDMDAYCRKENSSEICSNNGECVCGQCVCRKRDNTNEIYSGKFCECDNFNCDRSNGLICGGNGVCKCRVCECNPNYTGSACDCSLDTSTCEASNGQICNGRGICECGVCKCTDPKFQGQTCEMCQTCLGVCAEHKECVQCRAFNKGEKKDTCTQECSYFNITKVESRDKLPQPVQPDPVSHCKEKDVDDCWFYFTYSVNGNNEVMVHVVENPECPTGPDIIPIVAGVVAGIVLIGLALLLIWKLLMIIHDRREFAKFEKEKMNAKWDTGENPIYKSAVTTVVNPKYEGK
Integrin beta-1 (Homo sapiens) + Integrin alpha-4 (Homo sapiens), sequence (P13612 whole entry, looked up): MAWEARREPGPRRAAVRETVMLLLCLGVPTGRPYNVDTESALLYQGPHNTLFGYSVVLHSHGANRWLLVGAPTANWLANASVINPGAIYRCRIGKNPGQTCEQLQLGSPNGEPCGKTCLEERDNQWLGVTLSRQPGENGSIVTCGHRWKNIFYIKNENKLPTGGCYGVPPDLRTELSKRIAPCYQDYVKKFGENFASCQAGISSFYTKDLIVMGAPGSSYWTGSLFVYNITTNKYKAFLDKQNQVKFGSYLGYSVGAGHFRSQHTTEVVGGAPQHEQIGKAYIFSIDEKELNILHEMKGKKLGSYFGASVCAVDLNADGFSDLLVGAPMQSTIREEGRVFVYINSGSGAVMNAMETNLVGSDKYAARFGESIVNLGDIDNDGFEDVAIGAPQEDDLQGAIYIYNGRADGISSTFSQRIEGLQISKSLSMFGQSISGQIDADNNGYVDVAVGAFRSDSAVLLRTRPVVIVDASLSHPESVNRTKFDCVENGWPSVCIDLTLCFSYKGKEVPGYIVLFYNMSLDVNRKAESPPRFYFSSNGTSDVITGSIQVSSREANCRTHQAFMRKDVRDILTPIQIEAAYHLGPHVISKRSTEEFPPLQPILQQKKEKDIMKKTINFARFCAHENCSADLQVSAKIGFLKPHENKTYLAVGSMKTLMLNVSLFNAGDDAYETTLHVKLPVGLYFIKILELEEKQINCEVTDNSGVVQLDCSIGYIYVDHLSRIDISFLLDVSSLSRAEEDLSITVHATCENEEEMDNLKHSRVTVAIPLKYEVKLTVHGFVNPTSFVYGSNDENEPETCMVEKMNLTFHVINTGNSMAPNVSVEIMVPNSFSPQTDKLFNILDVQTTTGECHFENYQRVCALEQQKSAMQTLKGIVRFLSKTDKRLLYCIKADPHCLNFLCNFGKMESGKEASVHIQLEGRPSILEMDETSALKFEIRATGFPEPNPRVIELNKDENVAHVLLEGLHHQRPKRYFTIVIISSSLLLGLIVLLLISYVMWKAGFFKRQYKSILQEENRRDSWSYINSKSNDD

The term inhibition denotes the change of the read-out against control, counted positive when it falls. `CSCCC(NC(=O)OC(C)(C)C)C(=O)Oc1ccc2c(=O)c(-c3ccc4c(c3)OCCO4)coc2c1` (stereo not drawn): the percent of DMSO control GFP in experiment [1] is 95.9% (inactive). Also, the GFP response vs DMSO is 107% (inactive) in experiment [2] and 132% (inactive) in experiment [4]. Besides, in experiment [3], the percent response of DMSO control is 94.8% (inactive). Also, the GFP response, % of DMSO in experiment [5] was 102% (inactive). Further, in experiment [6], the double positive events amounted to 59.4%. For the same compound, the vesicle binding response in experiment [6] was 190% (inactive). In addition, the inhibition in experiment [7] is -1.79% (inactive); in experiment [11] it was 3.81% (inactive); in [15], 1% (inactive). In [8], the superoxide response (% of plate) is 99.7% (inactive). Also, the aptamer binding inhibition in experiment [9] is 2% (inactive). For the same compound, the response in experiment [10] is 0.95% (inactive); in experiment [12], -3.69% (inactive). Further, the binding (% of control) in experiment [13] is 100% (inactive). Also, in experiment [14], the efflux inhibition (fraction of control) is -0.1 (inactive). The differentiation response in experiment [16] was 5.6% (inactive).

Take `CC[N+]1(CC)CC2=Cc3ccccc3CC2C1` (stereo not drawn): the percent of DMSO control GFP in experiment [1] was 91.5% (inactive). Moreover, the GFP response vs DMSO was 121% (inactive) in experiment [2] and 80.3% (inactive) in [4]. The percent response of DMSO control in experiment [3] was 93.9% (inactive). The GFP response, % of DMSO in experiment [5] is 88.9% (inactive). This compound gave a double positive events in experiment [6] of 64.8%. The vesicle binding response in experiment [6] was 178% (inactive). Moreover, the inhibition in [7] is 13.2% (inactive); in experiment [11], 43.9% (inactive); in [15], 13% (inactive). Also, in [8], the superoxide response (% of plate) was 90.8% (inactive). Further, in experiment [9], the aptamer binding inhibition was 2% (inactive). The response in experiment [10] is 0.79% (inactive); in experiment [12] it was -6.57% (inactive). Further, the binding (% of control) in experiment [13] is 99% (inactive). Moreover, in experiment [14], the efflux inhibition (fraction of control) is 0.3 (inactive). Besides, the differentiation response in [16] was 0% (inactive).

With `Cc1ccc(-n2cc(CNCCN3CCOC3=O)c(-c3ccc(F)cc3)n2)cc1`, in experiment [1], the percent of DMSO control GFP is 103% (inactive). In addition, the values for the GFP response vs DMSO in experiment [2] and in experiment [4] were 107% (inactive) and 85% (inactive), respectively. Moreover, the percent response of DMSO control in experiment [3] is 108% (inactive). Also, the GFP response, % of DMSO in experiment [5] is 96.5% (inactive). The compound also displayed a double positive events in experiment [6] of 59.3%. Further, the vesicle binding response in [6] was 129% (inactive). The inhibition was 9.63% (inactive) in experiment [7], -0.44% (inactive) in experiment [11] and 4% (inactive) in experiment [15]. Further, the superoxide response (% of plate) in [8] is 109% (inactive). Further, in experiment [9], the aptamer binding inhibition is 2% (inactive). Moreover, the response in experiment [10] was -24.7% (inactive); in experiment [12], -4.84% (inactive). For the same compound, the binding (% of control) in experiment [13] was 104% (inactive). In addition, the efflux inhibition (fraction of control) in experiment [14] is -0.36 (inactive). Further, the differentiation response in [16] was -1.65% (inactive).

Turning to `O[C@H]1COC2C1OC[C@@H]2O` (stereo partly drawn), in [1], the percent of DMSO control GFP was 99% (inactive). Also, the GFP response vs DMSO in [2] was 107% (inactive); in experiment [4], 115% (inactive). Also, the percent response of DMSO control in experiment [3] is 102% (inactive). Also, the GFP response, % of DMSO in [5] was 118% (inactive). In addition, the double positive events in [6] amounted to 58.3%. The vesicle binding response in [6] is 204% (inactive). Moreover, the inhibition is 1.44% (inactive) in experiment [7], 3.72% (inactive) in [11] and 2% (inactive) in experiment [15]. Further, in experiment [8], the superoxide response (% of plate) is 87.6% (inactive). Besides, in experiment [9], the aptamer binding inhibition was 0% (inactive). Further, the values for the response in experiment [10] and in experiment [12] were -28.6% (inactive) and 1.96% (inactive), respectively. Further, the binding (% of control) in experiment [13] was 104% (inactive). Further, the efflux inhibition (fraction of control) in experiment [14] is 0 (inactive). The differentiation response in experiment [16] is -4.99% (inactive).
